Drawing on PMC11006913, this text covers binding signal for 3 sequences.

Assay in all cases: PBM; 200 nM protein, PBS
Holding throughout (conditions): dsDNA, one strand shown

For test [1], the target named is HESX1 (Homo sapiens, UniProt Q9UBX0 95-180, R165K).
Test [2] concerns the target T1, NKX2-4 (Homo sapiens, UniProt Q9H2Z4 175-261, P217L).
T1 sequence: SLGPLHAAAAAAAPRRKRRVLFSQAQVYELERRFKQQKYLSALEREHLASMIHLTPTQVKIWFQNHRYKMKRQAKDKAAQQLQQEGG

Test [3] deals with T2, NKX2-4 (Homo sapiens, UniProt Q9H2Z4 175-261, T231S).
T2 sequence: T1 sequence with L43P, T57S

Test [4] addresses T3, NKX2-4 (Homo sapiens, UniProt Q9H2Z4 175-261).
T3 sequence: T1 sequence with L43P

For test [5], the target named is HESX1 (Homo sapiens, UniProt Q9UBX0 95-180).
Sequence of HESX1 (Homo sapiens, UniProt Q9UBX0 95-180) (Q9UBX0 95-180): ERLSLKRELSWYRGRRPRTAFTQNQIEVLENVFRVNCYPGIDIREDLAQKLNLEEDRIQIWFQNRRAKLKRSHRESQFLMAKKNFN
The target of test [6] is ALX1 (Homo sapiens, UniProt Q15699 118-204, L144V).
Sequence of ALX1 (Homo sapiens, UniProt Q15699 118-204, L144V) (Q15699 118-204 L144V): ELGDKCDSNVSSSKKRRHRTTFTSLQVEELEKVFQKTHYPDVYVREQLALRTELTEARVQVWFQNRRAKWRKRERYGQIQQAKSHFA
Test [7] has as its target ALX1 (Homo sapiens, UniProt Q15699 118-204, L144R).
Test [8] deals with T4, NKX2-4 (Homo sapiens, UniProt Q9H2Z4 175-261, R246Q).
T4 sequence: T1 sequence with L43P, R72Q

The target of test [9] is HESX1 (Homo sapiens, UniProt Q9UBX0 95-180, R109Q).
Sequence of HESX1 (Homo sapiens, UniProt Q9UBX0 95-180, R109Q) (Q9UBX0 95-180 R109Q): as the sequence (Q9UBX0 95-180) above, with R15Q counted along it
The target of test [10] is HESX1 (Homo sapiens, UniProt Q9UBX0 95-180, P111T).
Sequence of HESX1 (Homo sapiens, UniProt Q9UBX0 95-180, P111T) (Q9UBX0 95-180 P111T): as the sequence (Q9UBX0 95-180) above, with P17T counted along it
For test [11], the target named is HESX1 (Homo sapiens, UniProt Q9UBX0 95-180, F115L).
Sequence of HESX1 (Homo sapiens, UniProt Q9UBX0 95-180, F115L) (Q9UBX0 95-180 F115L): as the sequence (Q9UBX0 95-180) above, with F21L counted along it
Test [12] concerns the target ALX1 (Homo sapiens, UniProt Q15699 118-204).
Test [13] concerns the target HOXA4 (Homo sapiens, UniProt Q00056 201-287, W262R).
Test [14] deals with HOXB6 (Homo sapiens, UniProt P17509 132-218, K202E).
Sequence of HOXB6 (Homo sapiens, UniProt P17509 132-218, K202E) (P17509 132-218 K202E): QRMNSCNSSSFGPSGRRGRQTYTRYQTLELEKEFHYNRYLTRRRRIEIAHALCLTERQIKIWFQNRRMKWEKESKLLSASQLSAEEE
Test [15] concerns the target HOXA4 (Homo sapiens, UniProt Q00056 201-287, R217L).
In test [16] the target is HOXD13 (Homo sapiens, UniProt P35453 263-343, T313R).
Sequence of HOXD13 (Homo sapiens, UniProt P35453 263-343, T313R) (P35453 263-343 T313R): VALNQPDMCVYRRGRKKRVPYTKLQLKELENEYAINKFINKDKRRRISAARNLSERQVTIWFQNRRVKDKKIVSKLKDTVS
Test [17] concerns the target HOXD13 (Homo sapiens, UniProt P35453 263-343).
In test [18] the target is HOXA4 (Homo sapiens, UniProt Q00056 201-287).
Sequence of HOXA4 (Homo sapiens, UniProt Q00056 201-287) (Q00056 201-287): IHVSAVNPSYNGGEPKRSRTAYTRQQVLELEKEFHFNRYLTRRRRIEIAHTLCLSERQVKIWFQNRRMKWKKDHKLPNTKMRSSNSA
The target of test [19] is HOXD13 (Homo sapiens, UniProt P35453 263-343, T313A).
Sequence of HOXD13 (Homo sapiens, UniProt P35453 263-343, T313A) (P35453 263-343 T313A): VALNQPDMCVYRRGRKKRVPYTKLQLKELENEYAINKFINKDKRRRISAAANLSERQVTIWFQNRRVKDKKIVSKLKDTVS
In test [20] the target is HOXA4 (Homo sapiens, UniProt Q00056 201-287, W262F).
Sequence of HOXA4 (Homo sapiens, UniProt Q00056 201-287, W262F) (Q00056 201-287 W262F): as the sequence (Q00056 201-287) above, with W62F counted along it
Test [21] concerns the target HOXB6 (Homo sapiens, UniProt P17509 132-218).
Test [22] concerns the target HOXB9 (Homo sapiens, UniProt P17482 171-250, T197M).
Test [23] deals with HOXB9 (Homo sapiens, UniProt P17482 171-250).
Sequence of HOXB9 (Homo sapiens, UniProt P17482 171-250) (P17482 171-250): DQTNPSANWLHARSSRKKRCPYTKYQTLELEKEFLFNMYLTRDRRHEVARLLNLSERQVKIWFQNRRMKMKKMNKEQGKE
Test [24] concerns the target PROP1 (Homo sapiens, UniProt O75360 56-141).
For test [25], the target named is PROP1 (Homo sapiens, UniProt O75360 56-141, R99H).
Sequence of PROP1 (Homo sapiens, UniProt O75360 56-141, R99H) (O75360 56-141 R99H): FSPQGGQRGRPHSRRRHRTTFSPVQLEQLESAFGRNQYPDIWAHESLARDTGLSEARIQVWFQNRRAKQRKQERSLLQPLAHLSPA
The target in test [26] is HOXB9 (Homo sapiens, UniProt P17482 171-250, R186Q).
Sequence of HOXB9 (Homo sapiens, UniProt P17482 171-250, R186Q) (P17482 171-250 R186Q): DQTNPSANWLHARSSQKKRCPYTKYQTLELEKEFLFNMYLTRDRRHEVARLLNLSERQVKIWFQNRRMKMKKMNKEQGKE
The target of test [27] is PROP1 (Homo sapiens, UniProt O75360 56-141, F88S).
Sequence of PROP1 (Homo sapiens, UniProt O75360 56-141, F88S) (O75360 56-141 F88S): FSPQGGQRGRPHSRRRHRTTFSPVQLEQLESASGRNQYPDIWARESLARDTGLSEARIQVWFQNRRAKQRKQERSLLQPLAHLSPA

Changes are numbered by the printed parent chain.

Sequence of HESX1 (Homo sapiens, UniProt Q9UBX0 95-180, R165K) (Q9UBX0 95-180 R165K): as the sequence (Q9UBX0 95-180) above, with R71K counted along it
Sequence of HOXB9 (Homo sapiens, UniProt P17482 171-250, T197M) (P17482 171-250 T197M): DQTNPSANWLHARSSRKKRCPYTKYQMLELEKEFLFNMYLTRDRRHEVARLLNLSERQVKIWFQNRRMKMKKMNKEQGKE
Sequence of HOXA4 (Homo sapiens, UniProt Q00056 201-287, W262R) (Q00056 201-287 W262R): as the sequence (Q00056 201-287) above, with W62R counted along it
Sequence of ALX1 (Homo sapiens, UniProt Q15699 118-204, L144R) (Q15699 118-204 L144R): as the sequence (Q15699 118-204 L144V) above, with V27R counted along it
Sequence of ALX1 (Homo sapiens, UniProt Q15699 118-204) (Q15699 118-204): as the sequence (Q15699 118-204 L144V) above, with V27L counted along it
Sequence of HOXD13 (Homo sapiens, UniProt P35453 263-343) (P35453 263-343): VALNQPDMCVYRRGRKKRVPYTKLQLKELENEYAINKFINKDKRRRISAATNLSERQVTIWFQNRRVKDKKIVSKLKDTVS
Sequence of PROP1 (Homo sapiens, UniProt O75360 56-141) (O75360 56-141): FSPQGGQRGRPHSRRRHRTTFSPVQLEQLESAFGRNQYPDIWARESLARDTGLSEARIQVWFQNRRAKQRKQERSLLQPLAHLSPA
Sequence of HOXB6 (Homo sapiens, UniProt P17509 132-218) (P17509 132-218): as the sequence (P17509 132-218 K202E) above, with E71K counted along it
Sequence of HOXA4 (Homo sapiens, UniProt Q00056 201-287, R217L) (Q00056 201-287 R217L): as the sequence (Q00056 201-287) above, with R17L counted along it

Turning to ACGCTGCG, the binding signal in the test with HESX1 [1] is 6.32 upbm affinity estimate (log intensity, higher = more binding, comparable within an allelic series); in the test with NKX2-4 [2] it was 9.63 upbm affinity estimate (log intensity, higher = more binding, comparable within an allelic series); in the test with NKX2-4 [3], 9.6 upbm affinity estimate (log intensity, higher = more binding, comparable within an allelic series); in the test with NKX2-4 [4], 9.57 upbm affinity estimate (log intensity, higher = more binding, comparable within an allelic series); with HESX1 [5], 6.32 upbm affinity estimate (log intensity, higher = more binding, comparable within an allelic series); with ALX1 [6], 6.28 upbm affinity estimate (log intensity, higher = more binding, comparable within an allelic series). Moreover, the binding signal in the test with ALX1 [7] is 6.23 upbm affinity estimate (log intensity, higher = more binding, comparable within an allelic series); with NKX2-4 [8], 9.58 upbm affinity estimate (log intensity, higher = more binding, comparable within an allelic series); with HESX1 [9], 6.51 upbm affinity estimate (log intensity, higher = more binding, comparable within an allelic series); with HESX1 [10], 6.42 upbm affinity estimate (log intensity, higher = more binding, comparable within an allelic series); with HESX1 [11], 6.51 upbm affinity estimate (log intensity, higher = more binding, comparable within an allelic series); in the test with ALX1 [12] it was 6.21 upbm affinity estimate (log intensity, higher = more binding, comparable within an allelic series).
As for GCCCCCCA, the binding signal was 6.24 upbm affinity estimate (log intensity, higher = more binding, comparable within an allelic series) with HESX1 [1]; 9.56 upbm affinity estimate (log intensity, higher = more binding, comparable within an allelic series) with HOXA4 [13]; 8.7 upbm affinity estimate (log intensity, higher = more binding, comparable within an allelic series) in the test with HOXB6 [14]; 6.28 upbm affinity estimate (log intensity, higher = more binding, comparable within an allelic series) in the test with HESX1 [5]; 9.68 upbm affinity estimate (log intensity, higher = more binding, comparable within an allelic series) with HOXA4 [15]; 9.1 upbm affinity estimate (log intensity, higher = more binding, comparable within an allelic series) in the test with HOXD13 [16]. Moreover, the binding signal was 9.22 upbm affinity estimate (log intensity, higher = more binding, comparable within an allelic series) with HOXD13 [17]; 9.71 upbm affinity estimate (log intensity, higher = more binding, comparable within an allelic series) in the test with HOXA4 [18]; 6.41 upbm affinity estimate (log intensity, higher = more binding, comparable within an allelic series) in the test with HESX1 [9]; 6.34 upbm affinity estimate (log intensity, higher = more binding, comparable within an allelic series) with HESX1 [10]; 9.24 upbm affinity estimate (log intensity, higher = more binding, comparable within an allelic series) in the test with HOXD13 [19]; 6.4 upbm affinity estimate (log intensity, higher = more binding, comparable within an allelic series) with HESX1 [11]. Moreover, the binding signal with HOXA4 [20] is 9.58 upbm affinity estimate (log intensity, higher = more binding, comparable within an allelic series); in the test with HOXB6 [21], 8.91 upbm affinity estimate (log intensity, higher = more binding, comparable within an allelic series).
With GCGAGCGC, the binding signal was 6.46 upbm affinity estimate (log intensity, higher = more binding, comparable within an allelic series) with HESX1 [1]; 8.46 upbm affinity estimate (log intensity, higher = more binding, comparable within an allelic series) with HOXB9 [22]; 6.44 upbm affinity estimate (log intensity, higher = more binding, comparable within an allelic series) with HESX1 [5]; 8.32 upbm affinity estimate (log intensity, higher = more binding, comparable within an allelic series) in the test with HOXB9 [23]; 6.62 upbm affinity estimate (log intensity, higher = more binding, comparable within an allelic series) with PROP1 [24]; 6.48 upbm affinity estimate (log intensity, higher = more binding, comparable within an allelic series) in the test with HESX1 [9]. Besides, the binding signal was 6.66 upbm affinity estimate (log intensity, higher = more binding, comparable within an allelic series) with PROP1 [25]; 6.41 upbm affinity estimate (log intensity, higher = more binding, comparable within an allelic series) in the test with HESX1 [10]; 8.42 upbm affinity estimate (log intensity, higher = more binding, comparable within an allelic series) with HOXB9 [26]; 6.75 upbm affinity estimate (log intensity, higher = more binding, comparable within an allelic series) in the test with PROP1 [27]; 6.54 upbm affinity estimate (log intensity, higher = more binding, comparable within an allelic series) with HESX1 [11].
